HCT116 bCat-KO – beta-catenin-lacking colon tumor cell growth suppression; HCT116 beta-catenin knockout viability, CellTiter-Glo, 60 h; stronger effect = lower value; viability, % at 10 µM; 140,000 compounds, 1.5% hits; AID 818;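 active = viability at or under a set limit, the compound median less 4 SD, cut at about 6% in these data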
HCT116 PTEN-null – PTEN-deleted cell growth suppression. 140,000 compounds, 1.2% hits. HCT116 PTEN-null viability, CellTiter-Glo, 60 h; stronger effect = lower value. viability, % at 10 µM;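 active = viability at or below a set limit, 4 SD under the median of all tested compounds, cut at about 3.7% in these data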;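 note: PTEN knockout HCT116 line with beta catenin targeted HCT116 as companion control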
L major viab – inhibitors of Leishmania major promastigote growth; 200,000 compounds, 9% hits; Leishmania major promastigotes, resazurin fluorescence viability; inhibition, % at 10 µM; in the data active = inhibition above about 50%;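 note: promastigotes grown with compound for 44 hours at 28 °C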
p97 ATPase inh – blocks human p97 ATPase activity; 220,000 compounds, 0.42% hits; AID 1481; inhibition, % at 8 µM; recombinant p97 ATPase, Kinase-Glo ATP luminescence, 3 h; P55072; in the data active = inhibition above about 15%
ROMK mod – human ROMK K+ channel modulation, primary screen. Tet-inducible ROMK, thallium flux fluorescence; actives lie on both sides. B-score at 10 µM. 130,000 compounds, 2% hits;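 active = signal ratio slope over the read window, or its plate-corrected B-score, at least 3 SD from the plate mean, either direction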;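 note: B-score of the F/F0 ratio slope over 7 to 12 s after thallium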
Target sequence (P48048 whole entry, looked up): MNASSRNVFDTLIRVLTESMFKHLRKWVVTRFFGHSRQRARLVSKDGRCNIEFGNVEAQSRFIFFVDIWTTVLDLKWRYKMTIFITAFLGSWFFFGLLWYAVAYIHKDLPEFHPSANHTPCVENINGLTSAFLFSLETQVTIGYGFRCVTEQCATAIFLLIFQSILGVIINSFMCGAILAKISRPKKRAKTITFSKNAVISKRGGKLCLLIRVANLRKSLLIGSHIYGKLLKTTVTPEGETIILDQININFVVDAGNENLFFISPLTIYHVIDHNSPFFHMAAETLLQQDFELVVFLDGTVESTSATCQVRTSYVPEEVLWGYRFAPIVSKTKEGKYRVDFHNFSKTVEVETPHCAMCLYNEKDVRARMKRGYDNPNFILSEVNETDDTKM
INS promoter inh – TRM-6 insulin promoter activity inhibition; TRM-6 cells (human fetal islet line), insulin promoter-eGFP reporter, imaging; reporter expression induced with tamoxifen; inhibition, % at 2 µM; 130,000 compounds, 0.9% hits;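 active = inhibition above the mean plus 3 SD, with well images judged a real hit on visual review, cut at about 60% in these data, passing the limit was not always enough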
Large screens that a line does not name were inactive. Sampled rows, rich in hits. Any-hit rate of the full collection: about 10%.

O=C(NCc1ccncc1)c1ccc(Cl)c(S(=O)(=O)N2CCCCC2)c1	none (no result: HCT116 bCat-KO, HCT116 PTEN-null, INS promoter inh)
CC1CCN(CCCNC(=O)COc2cc(=O)n(C)c3ccccc23)CC1	none (no result: INS promoter inh)
CCN1C(=O)C(C(=O)Nc2ccc(OC)cc2)C2CC1(C)Oc1ccccc12 (stereo unspecified)	none (no result: ROMK mod)
O=C(Nc1cccc([N+](=O)[O-])c1)c1ccncc1	none (no result: ROMK mod)
Cc1ccc(-c2nc(CSc3nc4ccccc4c(=O)n3CCO)cs2)cc1	L major viab 62 (no result: ROMK mod)
Cc1cc(C)cc(NC(=S)NCC2CCCO2)c1 (stereo unspecified)	none (no result: ROMK mod)
COCCn1c(SCc2cc(C(C)=O)ccc2OC)nc2cc(Cl)ccc2c1=O	none
COc1ccccc1-c1nnc(SCc2nc3ccccc3s2)n1C	none (no result: ROMK mod)
CC(C)C(O)(C#CCN1CCCCCC1)c1ccccc1 (stereo unspecified)	L major viab 83 (no result: HCT116 bCat-KO, HCT116 PTEN-null, ROMK mod)
COc1ccccc1/C=N/NC(=O)CNC(=O)c1ccc(S(=O)(=O)N2CCCC2)cc1	none (no result: HCT116 bCat-KO, HCT116 PTEN-null)
CCCNCc1cc(OC)c(OCCC)cc1Cl	none (no result: ROMK mod)
O=C(N/N=C/c1cc([N+](=O)[O-])ccc1O)c1cc(-c2ccccc2)nc2ccccc12	L major viab 98 (no result: ROMK mod, INS promoter inh)
CN1CCN(C(=O)C23CC4CC(C2)CC(c2ccccc2)(C4)C3)CC1	none (no result: HCT116 bCat-KO, HCT116 PTEN-null, INS promoter inh)
CCN(C(=O)COc1cc(=O)n(C)c2ccccc12)c1cccc(Cl)c1	L major viab 62
Cc1cc(C(=O)COC(=O)c2ccc(CO)cc2)c(C)n1CC1COc2ccccc2O1 (stereo unspecified)	L major viab 55
O=C(NCCCN1CCCC1)c1cc2c(Cl)nc3ccccc3c2s1	L major viab 90 (no result: HCT116 bCat-KO, HCT116 PTEN-null)
O=C(Cn1c(=O)oc2ccccc21)c1ccccc1	INS promoter inh 72.6 (no result: ROMK mod)
COc1ccc(NC(=S)NCc2ccc(S(N)(=O)=O)cc2)c(OC)c1	none
Cc1[nH]c2ccccc2c1SCC(=O)N1CCCc2ccccc21	L major viab 99 (no result: ROMK mod, INS promoter inh)
COc1ccc(N(CCCN2C(=O)c3cccc4cccc(c34)C2=O)C(=O)c2cccnc2)cc1	L major viab 51 (no result: HCT116 bCat-KO, HCT116 PTEN-null)
COC(=O)c1cc2c(ccn2-c2ccc(F)cc2)n1Cc1ccc(C#N)cc1	none
Cc1ccc(C)c(NC(=O)Cn2nc([N+](=O)[O-])c(Br)c2C)c1	L major viab 73 (no result: ROMK mod)
CCC(C)NCCOCCOc1ccc(Cl)c2ccccc12 (stereo unspecified)	L major viab 99.9 (no result: HCT116 bCat-KO, HCT116 PTEN-null, INS promoter inh)
COc1ccc(C2C(C#N)=C(C)NC3=C2C(=O)CC(C)(C)C3)cc1 (stereo unspecified)	none
Cc1sc(NC(=O)CCCC(=O)O)c(C(N)=O)c1-c1ccccc1	none (no result: HCT116 bCat-KO, HCT116 PTEN-null, INS promoter inh)
O=C(CN1C(=O)COc2ccccc21)N(Cc1cccnc1)Cc1cccc(F)c1	L major viab 94.6 (no result: ROMK mod)
CCOC(=O)c1oc2ccccc2c1CN1CCN(C)CC1	none (no result: ROMK mod)
COc1ccccc1CNC(=O)CN1CCN(S(=O)(=O)c2cccs2)CC1	none (no result: HCT116 bCat-KO, HCT116 PTEN-null, INS promoter inh)
CC1(C)CC(N2CCN(Cc3ccccc3)CC2)=CC(=[N+]2CCCCC2)C1	none (no result: HCT116 bCat-KO, HCT116 PTEN-null, L major viab, ROMK mod, INS promoter inh)
COc1cc2c3c(c1)C1(C(=O)N3C(C)(C)C=C2C)C(C#N)=C(N)Oc2cc(O)ccc21 (stereo unspecified)	L major viab 67.3 (no result: ROMK mod)
Cc1ccc(N(C(=O)c2snc(C(N)=O)c2N)C(C(=O)NCCC(C)C)c2ccco2)cc1 (stereo unspecified)	L major viab 65 (no result: HCT116 bCat-KO, HCT116 PTEN-null)
CCOC(=O)c1ccc2c(c1)n(CCO)c(C)[n+]2CC	none (no result: ROMK mod)
O=C1CC(N2CCN(Cc3ccc4c(c3)OCO4)CC2)C(=O)N1c1cccc(Cl)c1 (stereo unspecified)	none
Cc1cc(C)nc(-n2nc(C)c(Sc3ccc(F)cc3)c2N)n1	L major viab 97 (no result: ROMK mod)
CCCCNc1nc2ccccc2n1CC(=O)N1CCc2ccccc2C1	L major viab 70 (no result: ROMK mod)
CCOC(=O)c1c(NC(=O)C[n+]2ccc(N(C)C)cc2)sc(C)c1C	L major viab 84 (no result: HCT116 bCat-KO, HCT116 PTEN-null)
CC1(C)CC(=O)C2=C(C1)Nc1cc3c(cc1C2c1ccc2c(c1)OCO2)OCO3 (stereo unspecified)	L major viab 99 (no result: ROMK mod, INS promoter inh)
CCOc1nc(Nc2ccc(OC)c(Cl)c2)nc(N2CCN(c3ccc(OC)cc3)CC2)n1	L major viab 72
COc1cc(C#CC#CCN2CCCCC2)ccc1O	L major viab 86 (no result: ROMK mod)
CCCOC(=O)c1ccc(-c2c(C)noc2-c2ccc(OC)cc2O)o1	L major viab 56 (no result: ROMK mod)
CCOC(=O)C1CCCN(c2nc3ccccc3nc2C(C#N)C(=O)OCCOC)C1 (stereo unspecified)	none
O=C1c2ccccc2-n2c1nc1ccccc1c2=O	L major viab 100 (no result: HCT116 bCat-KO, HCT116 PTEN-null, INS promoter inh)
CC(C)OCCCNC(=O)C(NS(=O)(=O)c1ccc2c(c1)c(=O)n(C)c(=O)n2C)c1ccccc1 (stereo unspecified)	none (no result: HCT116 bCat-KO, HCT116 PTEN-null, INS promoter inh)

Bioassay records (PubChem)
